According to article PMC7862700, “An all-to-all approach to the identification of sequence-specific readers for epigenetic DNA modifications on cytosine”:

Legend:
Test in all cases: DAPPL (digital affinity profiling via proximity ligation, sequencing); 10 mM Tris-HCl pH 7.5, 50 mM NaCl, 1 mM DTT, 4% glycerol, room temperature, 30 min; GST-TFs on glutathione beads, 16-mer random dsDNA library, 0.1% formaldehyde crosslink after washing; high values mean tight binding
Details in all cases: protein: recombinant; tags: N-terminal GST; dsDNA, one strand shown
GABPA = target: T1, GABPA (Homo sapiens, UniProt Q06546 1-454)
T1 sequence: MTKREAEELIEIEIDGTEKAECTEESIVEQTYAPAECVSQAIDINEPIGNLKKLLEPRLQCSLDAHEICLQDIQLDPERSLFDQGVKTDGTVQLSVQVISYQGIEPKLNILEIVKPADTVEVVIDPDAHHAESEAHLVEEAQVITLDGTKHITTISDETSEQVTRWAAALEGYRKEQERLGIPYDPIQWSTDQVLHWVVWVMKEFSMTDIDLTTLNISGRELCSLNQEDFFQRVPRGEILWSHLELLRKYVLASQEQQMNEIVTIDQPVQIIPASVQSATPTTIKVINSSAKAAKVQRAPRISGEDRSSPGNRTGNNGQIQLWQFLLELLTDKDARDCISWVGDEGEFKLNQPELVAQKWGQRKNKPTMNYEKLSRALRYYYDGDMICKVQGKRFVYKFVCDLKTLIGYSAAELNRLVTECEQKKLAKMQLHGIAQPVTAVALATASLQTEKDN
Summary of the method: (§1)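 GST fusions of human transcription factors were expressed in yeast and captured with glutathione beads. Once given DNA barcodes and pooled alongside a tag-only sample, they were incubated for 30 min at room temperature with 200 nmole of a random double-stranded 16-mer DNA library in Tris/NaCl/DTT/glycerol buffer, then washed, crosslinked (0.1% formaldehyde), proximity-ligated, PCR-amplified and sequenced on an Illumina NextSeq500. The binding signal of each hexamer is its read frequency for a factor divided by its frequency for the tag-only sample.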

ELF1 = ELF1 (Homo sapiens, UniProt P32519 1-619)
Sequence of ELF1 (P32519 whole entry): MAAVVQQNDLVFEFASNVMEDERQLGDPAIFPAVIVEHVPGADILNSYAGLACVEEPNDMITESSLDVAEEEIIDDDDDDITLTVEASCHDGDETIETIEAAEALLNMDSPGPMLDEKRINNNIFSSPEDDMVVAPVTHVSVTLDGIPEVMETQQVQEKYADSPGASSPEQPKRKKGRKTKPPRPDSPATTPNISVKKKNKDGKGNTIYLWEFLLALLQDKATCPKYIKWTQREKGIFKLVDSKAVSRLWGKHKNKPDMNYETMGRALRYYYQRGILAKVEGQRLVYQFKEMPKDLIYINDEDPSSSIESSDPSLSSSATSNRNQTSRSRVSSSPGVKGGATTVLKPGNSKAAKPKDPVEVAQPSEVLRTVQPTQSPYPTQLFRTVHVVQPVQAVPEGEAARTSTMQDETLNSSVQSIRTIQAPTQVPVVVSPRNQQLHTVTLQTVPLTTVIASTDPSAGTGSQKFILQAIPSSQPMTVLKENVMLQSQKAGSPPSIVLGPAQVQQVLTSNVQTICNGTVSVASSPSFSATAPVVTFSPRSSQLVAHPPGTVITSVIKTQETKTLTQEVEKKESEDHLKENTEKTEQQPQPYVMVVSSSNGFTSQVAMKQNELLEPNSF
Summary of the method: as §1

EHF = target: T2, EHF (Homo sapiens, UniProt Q9NZC4 1-300)
T2 sequence: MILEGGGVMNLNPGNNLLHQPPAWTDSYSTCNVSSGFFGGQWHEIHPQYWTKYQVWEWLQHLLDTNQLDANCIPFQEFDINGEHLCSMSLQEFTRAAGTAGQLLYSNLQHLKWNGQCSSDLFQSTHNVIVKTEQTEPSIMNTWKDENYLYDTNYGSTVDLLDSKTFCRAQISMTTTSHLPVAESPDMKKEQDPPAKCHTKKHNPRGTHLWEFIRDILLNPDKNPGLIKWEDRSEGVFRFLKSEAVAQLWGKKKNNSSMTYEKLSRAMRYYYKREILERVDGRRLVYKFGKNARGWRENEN
Summary of the method: as §1

ETV5 = ETV5 (Homo sapiens, UniProt P41161 1-510)
Sequence of ETV5 (P41161 whole entry): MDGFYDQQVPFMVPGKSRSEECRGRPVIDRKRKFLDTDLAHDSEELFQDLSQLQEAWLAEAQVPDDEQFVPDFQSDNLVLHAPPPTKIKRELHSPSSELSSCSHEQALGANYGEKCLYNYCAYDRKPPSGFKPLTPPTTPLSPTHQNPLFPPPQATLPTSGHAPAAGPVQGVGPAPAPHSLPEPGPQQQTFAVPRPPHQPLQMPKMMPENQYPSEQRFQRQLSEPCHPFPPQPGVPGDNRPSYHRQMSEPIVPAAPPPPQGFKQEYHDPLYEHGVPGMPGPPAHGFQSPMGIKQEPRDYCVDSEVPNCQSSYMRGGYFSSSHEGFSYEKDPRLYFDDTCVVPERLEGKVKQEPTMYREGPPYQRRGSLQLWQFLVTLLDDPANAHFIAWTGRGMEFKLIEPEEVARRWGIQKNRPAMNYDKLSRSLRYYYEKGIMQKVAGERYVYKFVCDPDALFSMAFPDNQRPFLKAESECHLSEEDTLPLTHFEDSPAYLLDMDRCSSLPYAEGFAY
Summary of the method: as §1

ELF3 = target: T3, ELF3 (Homo sapiens, UniProt P78545 1-371)
T3 sequence: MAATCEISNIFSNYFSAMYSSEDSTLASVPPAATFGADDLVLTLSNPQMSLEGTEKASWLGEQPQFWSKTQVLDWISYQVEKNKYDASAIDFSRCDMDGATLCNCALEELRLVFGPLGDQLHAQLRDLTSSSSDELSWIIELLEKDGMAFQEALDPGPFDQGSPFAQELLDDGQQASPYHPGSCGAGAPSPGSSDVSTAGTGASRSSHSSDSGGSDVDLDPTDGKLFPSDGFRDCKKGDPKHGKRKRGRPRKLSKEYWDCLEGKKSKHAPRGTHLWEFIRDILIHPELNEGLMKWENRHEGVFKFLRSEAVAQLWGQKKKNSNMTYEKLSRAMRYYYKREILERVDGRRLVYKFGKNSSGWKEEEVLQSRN
Summary of the method: as §1

ETV1 = ETV1 (Homo sapiens, UniProt P50549 1-477)
Sequence of ETV1 (P50549 whole entry): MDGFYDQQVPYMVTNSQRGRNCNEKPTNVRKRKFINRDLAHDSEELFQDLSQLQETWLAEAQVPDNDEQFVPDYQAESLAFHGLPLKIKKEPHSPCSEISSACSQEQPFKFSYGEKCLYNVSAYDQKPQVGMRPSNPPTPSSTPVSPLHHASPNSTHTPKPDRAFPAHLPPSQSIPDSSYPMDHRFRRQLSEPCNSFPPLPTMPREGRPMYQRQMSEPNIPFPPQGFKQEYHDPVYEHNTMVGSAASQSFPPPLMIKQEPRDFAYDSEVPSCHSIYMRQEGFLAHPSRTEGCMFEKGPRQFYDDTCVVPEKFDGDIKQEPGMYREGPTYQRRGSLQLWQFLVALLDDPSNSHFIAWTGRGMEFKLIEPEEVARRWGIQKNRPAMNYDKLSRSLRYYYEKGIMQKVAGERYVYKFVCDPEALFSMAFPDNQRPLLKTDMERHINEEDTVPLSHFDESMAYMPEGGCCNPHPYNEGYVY
Summary of the method: as §1

ERF = target: T4, ERF (Homo sapiens, UniProt P50548 1-548)
T4 sequence: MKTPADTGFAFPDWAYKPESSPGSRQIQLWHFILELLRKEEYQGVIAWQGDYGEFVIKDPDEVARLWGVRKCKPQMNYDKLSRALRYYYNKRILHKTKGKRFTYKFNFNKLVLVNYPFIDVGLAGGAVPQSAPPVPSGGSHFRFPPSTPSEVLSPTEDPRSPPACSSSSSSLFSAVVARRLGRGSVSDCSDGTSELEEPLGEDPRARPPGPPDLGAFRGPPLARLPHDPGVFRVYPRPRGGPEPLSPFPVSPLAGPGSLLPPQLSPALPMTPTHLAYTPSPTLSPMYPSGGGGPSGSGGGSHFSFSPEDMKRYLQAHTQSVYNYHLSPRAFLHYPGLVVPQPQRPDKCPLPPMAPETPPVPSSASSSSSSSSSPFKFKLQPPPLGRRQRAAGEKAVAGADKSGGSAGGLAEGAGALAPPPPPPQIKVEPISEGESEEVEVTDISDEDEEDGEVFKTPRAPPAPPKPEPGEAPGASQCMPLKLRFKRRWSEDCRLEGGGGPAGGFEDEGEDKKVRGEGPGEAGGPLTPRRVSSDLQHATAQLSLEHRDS
Summary of the method: as §1

ETV6 = ETV6 (Homo sapiens, UniProt P41212 1-452)
Sequence of ETV6 (P41212 whole entry): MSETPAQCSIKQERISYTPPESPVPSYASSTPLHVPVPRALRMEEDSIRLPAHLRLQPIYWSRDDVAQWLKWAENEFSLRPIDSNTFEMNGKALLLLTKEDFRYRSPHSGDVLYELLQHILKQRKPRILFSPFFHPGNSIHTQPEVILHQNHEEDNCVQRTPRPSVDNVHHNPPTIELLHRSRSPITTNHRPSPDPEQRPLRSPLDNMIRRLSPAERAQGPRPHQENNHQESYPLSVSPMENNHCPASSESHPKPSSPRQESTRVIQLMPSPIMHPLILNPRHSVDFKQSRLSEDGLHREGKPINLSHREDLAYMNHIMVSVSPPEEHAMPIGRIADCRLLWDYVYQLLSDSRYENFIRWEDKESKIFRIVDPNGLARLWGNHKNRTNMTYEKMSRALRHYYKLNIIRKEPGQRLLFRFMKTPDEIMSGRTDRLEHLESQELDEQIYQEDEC
Summary of the method: as §1

ELK3 = target: T5, ELK3 (Homo sapiens, UniProt P41970 1-407)
T5 sequence: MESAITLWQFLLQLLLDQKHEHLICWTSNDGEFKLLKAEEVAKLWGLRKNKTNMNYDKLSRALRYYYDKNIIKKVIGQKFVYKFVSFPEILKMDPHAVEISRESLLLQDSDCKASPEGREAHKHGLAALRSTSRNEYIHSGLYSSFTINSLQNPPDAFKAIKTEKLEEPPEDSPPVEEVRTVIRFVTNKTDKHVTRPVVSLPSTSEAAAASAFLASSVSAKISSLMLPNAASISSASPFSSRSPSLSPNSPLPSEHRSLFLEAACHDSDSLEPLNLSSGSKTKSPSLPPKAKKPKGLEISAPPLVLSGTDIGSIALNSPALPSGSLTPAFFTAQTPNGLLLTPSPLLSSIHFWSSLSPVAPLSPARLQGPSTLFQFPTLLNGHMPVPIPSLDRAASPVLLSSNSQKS
Summary of the method: as §1

ELK4 = target: T6, ELK4 (Homo sapiens, UniProt P28324-2 1-405)
T6 sequence: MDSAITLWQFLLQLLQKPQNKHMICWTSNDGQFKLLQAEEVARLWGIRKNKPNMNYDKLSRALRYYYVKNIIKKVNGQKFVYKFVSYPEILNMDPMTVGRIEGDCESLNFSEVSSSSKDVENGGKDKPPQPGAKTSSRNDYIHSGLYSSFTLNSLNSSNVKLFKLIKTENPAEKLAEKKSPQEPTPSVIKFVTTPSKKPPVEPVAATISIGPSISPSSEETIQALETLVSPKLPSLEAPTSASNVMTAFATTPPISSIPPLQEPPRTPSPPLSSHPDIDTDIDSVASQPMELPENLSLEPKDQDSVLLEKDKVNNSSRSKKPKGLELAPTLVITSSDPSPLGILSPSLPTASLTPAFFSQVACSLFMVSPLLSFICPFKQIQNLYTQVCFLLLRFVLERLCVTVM
Summary of the method: as §1

ETV3L = target: T7, ETV3L (Homo sapiens, UniProt Q6ZN32 1-361)
T7 sequence: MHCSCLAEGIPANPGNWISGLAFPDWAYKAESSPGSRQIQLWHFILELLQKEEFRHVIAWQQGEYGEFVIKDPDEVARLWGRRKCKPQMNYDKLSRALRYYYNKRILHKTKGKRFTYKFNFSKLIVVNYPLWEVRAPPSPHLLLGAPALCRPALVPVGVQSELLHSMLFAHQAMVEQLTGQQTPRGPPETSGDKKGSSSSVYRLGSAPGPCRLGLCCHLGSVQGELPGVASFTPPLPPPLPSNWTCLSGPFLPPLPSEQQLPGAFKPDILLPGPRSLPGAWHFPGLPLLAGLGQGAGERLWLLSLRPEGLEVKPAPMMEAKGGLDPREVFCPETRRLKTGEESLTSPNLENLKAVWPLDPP
Summary of the method: as §1

ETV7 = target: T8, ETV7 (Homo sapiens, UniProt Q9Y603 1-341)
T8 sequence: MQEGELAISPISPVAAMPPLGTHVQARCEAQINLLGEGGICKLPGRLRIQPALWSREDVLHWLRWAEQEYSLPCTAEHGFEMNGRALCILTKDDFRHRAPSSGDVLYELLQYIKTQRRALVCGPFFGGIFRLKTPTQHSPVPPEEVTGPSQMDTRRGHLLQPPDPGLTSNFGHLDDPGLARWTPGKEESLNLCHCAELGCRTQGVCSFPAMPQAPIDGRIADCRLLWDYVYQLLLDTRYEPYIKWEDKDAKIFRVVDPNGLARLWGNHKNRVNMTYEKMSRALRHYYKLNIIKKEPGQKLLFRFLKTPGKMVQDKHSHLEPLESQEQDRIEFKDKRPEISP
Summary of the method: as §1

| Sequence | binding signal (GABPA) | binding signal (ELF1) | binding signal (EHF) | binding signal (ETV5) | binding signal (ELF3) | binding signal (ETV1) | binding signal (ERF) | binding signal (ETV6) | binding signal (ELK3) | binding signal (ELK4) | binding signal (ETV3L) | binding signal (ETV7) |
| --- | --- | --- | --- | --- | --- | --- | --- | --- | --- | --- | --- | --- |
| CATAGC | 1.02 fold enrichment (6-mer frequency, TF over GST control) | 1.02 fold enrichment (6-mer frequency, TF over GST control) | 1.01 fold enrichment (6-mer frequency, TF over GST control) | 1.01 fold enrichment (6-mer frequency, TF over GST control) | 1.1 fold enrichment (6-mer frequency, TF over GST control) | 1.02 fold enrichment (6-mer frequency, TF over GST control) | 1.07 fold enrichment (6-mer frequency, TF over GST control) | 1.02 fold enrichment (6-mer frequency, TF over GST control) | – | – | – | – |
| AGCGGC | – | – | – | 1.03 fold enrichment (6-mer frequency, TF over GST control) | – | 1.09 fold enrichment (6-mer frequency, TF over GST control) | – | 1.15 fold enrichment (6-mer frequency, TF over GST control) | 1.03 fold enrichment (6-mer frequency, TF over GST control) | 1 fold enrichment (6-mer frequency, TF over GST control) | 1.01 fold enrichment (6-mer frequency, TF over GST control) | 1.01 fold enrichment (6-mer frequency, TF over GST control) |
